Reference: PubChem BioAssay (Tox21)
Results filed as inconclusive are left out. The source made the active and inactive calls. Unless noted, calls come from the whole dose curve.

Assays:
[1] = Nuclear factor erythroid 2-related factor 2/antioxidant responsive element (Nrf2/ARE) small molecule agonists: qHTS cell viability counter screen in human keratinocytes (AID 1919968; active = well fitted curve in the direction sought with a large enough effect in the repeat runs; an effect the other way counts as inactive or inconclusive; note: nearly all actives have a fitted effect of over 55% in size)
In short: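 After a 5 h attachment period, ARE-reporter keratinocytes were dosed with compounds in DMSO and then cultured 23 h at 37 C. Cell viability came from CellTiter-Fluor signal read after a further 1 h.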

[2] = Nuclear factor erythroid 2-related factor 2/antioxidant responsive element (Nrf2/ARE) small molecule agonists: luciferase reporter gene qHTS assay in human keratinocytes (AID 1919969); note: nearly all actives have a fitted effect of over 35% in size
[3] = molecular target: Gonadotropin-releasing hormone receptor (Homo sapiens) (UniProt P30968); test: Human gonadotropin-releasing hormone receptor (GnRHR) small molecule agonists, calcium flux assay in GnRHR-HEK293 cells (AID 1920063); note: nearly all actives have a fitted effect of over 35% in size
Gonadotropin-releasing hormone receptor (Homo sapiens), sequence (P30968 whole entry, looked up): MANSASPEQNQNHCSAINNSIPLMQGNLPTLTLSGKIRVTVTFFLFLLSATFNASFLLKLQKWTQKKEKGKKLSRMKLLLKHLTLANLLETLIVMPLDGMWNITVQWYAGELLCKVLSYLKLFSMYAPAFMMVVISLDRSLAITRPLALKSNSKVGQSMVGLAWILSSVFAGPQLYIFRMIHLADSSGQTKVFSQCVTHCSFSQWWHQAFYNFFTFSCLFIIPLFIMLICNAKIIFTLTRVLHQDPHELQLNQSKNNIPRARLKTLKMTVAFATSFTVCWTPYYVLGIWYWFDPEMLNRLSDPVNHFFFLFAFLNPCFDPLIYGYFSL
In short: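 We seeded human GnRHR-expressing HEK293 cells for 18 hours, loaded them with calcium dye for an hour at 37 C, added test compounds, and recorded fluorescence intensity kinetically for three minutes.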

[4] = molecular target: KiSS-1 receptor (Homo sapiens) (UniProt Q969F8); test: Human kisspeptin (KISS1R) small molecule agonists, calcium flux assay in KISS1R-HEK293 cells (AID 1920064; active = well fitted curve in the direction sought with a large enough effect in the repeat runs; an effect the other way counts as inactive or inconclusive)
KiSS-1 receptor (Homo sapiens), sequence (Q969F8 whole entry, looked up): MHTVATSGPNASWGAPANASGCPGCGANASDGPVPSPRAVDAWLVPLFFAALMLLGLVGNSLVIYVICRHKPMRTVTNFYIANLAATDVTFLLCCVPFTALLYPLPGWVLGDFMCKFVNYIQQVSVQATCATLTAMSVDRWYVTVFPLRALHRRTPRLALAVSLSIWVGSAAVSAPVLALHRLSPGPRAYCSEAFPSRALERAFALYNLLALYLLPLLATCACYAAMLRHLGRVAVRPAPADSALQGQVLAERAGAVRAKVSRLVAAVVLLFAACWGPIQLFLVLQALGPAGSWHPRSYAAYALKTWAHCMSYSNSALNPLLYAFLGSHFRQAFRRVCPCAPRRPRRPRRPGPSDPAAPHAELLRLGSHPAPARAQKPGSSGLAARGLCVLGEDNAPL
In short: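 Kinetic calcium assay, 1 s sampling over 3 min at Ex/Em 480/540, in HEK293 cells engineered with human KISS1R; compounds delivered in DMSO after 1 h dye loading.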

[5] = G protein-coupled receptor (GPCR) small molecule agonists, calcium flux assay: HEK293 wild type cell line counter screen (AID 1920065)
In short: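 Calcium-sensitive dye, loaded 1 h at 37 C into cells cultured 18 h, reports compound-evoked calcium release as fluorescence (Ex/Em 480/540), measured over 3 min. Agonist mode; 15-point titrations, triplicate.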

[6] = p53 small molecule agonists, cell-based qHTS assay with human liver microsomes (AID 1963577);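 note: p53 response element beta-lactamase reporter cells with liver microsomes plus NADPH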
In short: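 HLM-supplemented p53RE-bla reporter assay: 16 h compound exposure at 37 C, microsomes and NADPH each 0.5 mg/mL final, read by fluorescence intensity.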

[7] = p53 small molecule agonists, cell-based qHTS assay with human liver microsomes: qHTS cell viability counter screen (AID 1963579); note: nearly all actives have a fitted effect of over 45% in size
In short: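 Viability of p53RE-bla cells is measured as CellTiter-Glo luminescence following a 16 h, 37 C incubation with compound, liver microsomes from human donors and NADPH.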

[8] = p53 small molecule agonists, cell-based qHTS assay: qHTS cell viability counter screen (AID 1963581); note: nearly all actives have a fitted effect of over 45% in size
In short: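 Following 5 h attachment, HCT-116 p53RE-bla cells took up compound for 16 h at 37 C; the reporter was read with B/G FRET substrate (2 h RT), and viability then via CellTiter-Glo ATP luminescence.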

[9] = p53 small molecule agonists, cell-based qHTS assay (AID 1963582; active = well fitted activation curve with a large enough effect in the signal ratio in the repeat runs, not every such curve was filed as active; the % refers to the signal ratio)
In short: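 In this cell-based concentration-response screen, a p53 response element drives beta-lactamase; cells received DMSO-borne compounds after 5 h culture and were incubated a further 16 h before FRET substrate development.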

[10] = molecular target: 5-hydroxytryptamine receptor 2A (Homo sapiens) (UniProt P28223); test: 5-hydroxytryptamine receptor 2A (HTR2A) small molecule antagonists, cell-based qHTS assay (AID 1963586); note: nearly all actives have a fitted effect of over 45% in size
5-hydroxytryptamine receptor 2A (Homo sapiens), sequence (P28223 whole entry, looked up): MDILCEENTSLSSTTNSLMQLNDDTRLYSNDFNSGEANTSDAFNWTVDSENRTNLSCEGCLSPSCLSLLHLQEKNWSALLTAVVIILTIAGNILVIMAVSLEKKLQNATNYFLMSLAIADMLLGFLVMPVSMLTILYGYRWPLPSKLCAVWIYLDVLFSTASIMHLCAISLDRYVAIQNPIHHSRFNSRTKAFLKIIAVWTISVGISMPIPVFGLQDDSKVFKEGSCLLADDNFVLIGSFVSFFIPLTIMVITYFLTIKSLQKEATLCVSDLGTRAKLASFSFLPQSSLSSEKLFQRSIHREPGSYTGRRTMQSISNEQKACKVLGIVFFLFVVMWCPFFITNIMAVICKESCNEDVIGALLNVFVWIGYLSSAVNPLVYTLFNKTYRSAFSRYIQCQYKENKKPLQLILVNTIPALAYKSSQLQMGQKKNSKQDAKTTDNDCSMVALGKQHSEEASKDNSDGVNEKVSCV
In short: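 Antagonist-mode intracellular calcium assay: DOI (4 nM) added after 5 min compound pre-incubation at room temperature to dye-loaded HTR2A-CHO cells. Fluorescence followed for 3 min, sampled every second.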

[11] = molecular target: 5-hydroxytryptamine receptor 2A (Homo sapiens) (UniProt P28223); test: 5-hydroxytryptamine receptor 2A (HTR2A) small molecule agonists, cell-based qHTS assay (AID 1963587); note: nearly all actives have a fitted effect of over 30% in size
In short: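 HTR2A-CHO cells, plated 18 h at 37 C/5% CO2, dye-loaded 1 h at 37 C; compounds in DMSO added by pin tool (agonist mode). Intracellular calcium flux read as kinetic fluorescence on FDSS over 2 min at 1 s intervals.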

[12] = molecular target: Muscarinic acetylcholine receptor M1 (Homo sapiens) (UniProt P11229); test: Cholinergic receptor muscarinic 1 (CHRM1) small molecule antagonists, cell-based qHTS assay (AID 1963588); note: nearly all actives have a fitted effect of over 40% in size
Muscarinic acetylcholine receptor M1 (Homo sapiens), sequence (P11229 whole entry, looked up): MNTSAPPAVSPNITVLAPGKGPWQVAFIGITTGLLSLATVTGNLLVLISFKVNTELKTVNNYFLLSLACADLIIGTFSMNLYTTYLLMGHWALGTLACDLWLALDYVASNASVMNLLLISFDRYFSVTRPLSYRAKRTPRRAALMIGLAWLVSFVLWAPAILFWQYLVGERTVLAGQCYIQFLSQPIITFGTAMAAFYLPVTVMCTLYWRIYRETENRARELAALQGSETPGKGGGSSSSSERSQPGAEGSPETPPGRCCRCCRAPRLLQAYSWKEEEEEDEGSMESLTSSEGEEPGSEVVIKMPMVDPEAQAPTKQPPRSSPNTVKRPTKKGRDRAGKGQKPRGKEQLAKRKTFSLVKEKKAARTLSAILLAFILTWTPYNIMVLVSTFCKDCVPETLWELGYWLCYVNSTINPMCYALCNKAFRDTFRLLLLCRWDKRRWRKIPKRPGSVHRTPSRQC
In short: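 CHRM1-CHO calcium-flux assay, antagonist mode. Cells were seeded 18 h, dye-loaded 1 h at 37 C and given compound for 5 min at RT, then acetylcholine was added at 50nM. FDSS fluorescence was read 3 min; 15 concentrations, three runs.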

[13] = molecular target: Muscarinic acetylcholine receptor M1 (Homo sapiens) (UniProt P11229); test: Cholinergic receptor muscarinic 1 (CHRM1) small molecule agonists, cell-based qHTS assay (AID 1963589); note: nearly all actives have a fitted effect of over 35% in size
In short: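 Measures agonist-induced intracellular calcium rise. Stable human CHRM1 CHO line, 1 h dye load at 37 C, compounds from DMSO, kinetic fluorescence read.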

[14] = cAMP Responsive Elements (CRE) small molecule agonists, cell-based qHTS assay (AID 1963590)
In short: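 A CRE-responsive beta-lactamase reporter in HEK 293T cells was used. Treatment ran 3 h at 37 C; detection used LiveBLAzer B/G FRET substrate for 2 h at room temperature.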

[15] = cAMP Responsive Elements (CRE) small molecule antagonists, cell-based qHTS assay (AID 1963591; active = well fitted inhibition curve with a large enough effect in the signal ratio in the repeat runs, not every such curve was filed as active; the % refers to the signal ratio)
In short: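 HEK293T cells carrying a CRE-driven beta-lactamase reporter receive compound and NKH477 (0.25 uM final) for 3 h. Fluorescence from LiveBLAzer B/G FRET substrate is read after 2 h at room temperature.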

[16] = molecular target: Beta-2 adrenergic receptor (Homo sapiens) (UniProt P07550); test: Adrenergic beta2 receptor (ADRB2) small molecule antagonists, cell-based qHTS assay (AID 1963592); note: series mostly up to about 92 µM; nearly all actives have a fitted effect of over 50% in size
Beta-2 adrenergic receptor (Homo sapiens), sequence (P07550 whole entry, looked up): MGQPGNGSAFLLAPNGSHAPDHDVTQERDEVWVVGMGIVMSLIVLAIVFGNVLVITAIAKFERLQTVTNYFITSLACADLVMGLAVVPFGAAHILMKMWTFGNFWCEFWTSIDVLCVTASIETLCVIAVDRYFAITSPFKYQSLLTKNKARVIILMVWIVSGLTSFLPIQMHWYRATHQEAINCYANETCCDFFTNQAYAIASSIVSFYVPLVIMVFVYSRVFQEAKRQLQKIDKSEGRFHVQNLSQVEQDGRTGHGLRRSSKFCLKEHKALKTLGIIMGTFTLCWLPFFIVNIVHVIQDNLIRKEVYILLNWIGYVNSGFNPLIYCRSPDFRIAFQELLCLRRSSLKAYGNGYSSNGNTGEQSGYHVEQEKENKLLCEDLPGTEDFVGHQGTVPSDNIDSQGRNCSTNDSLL
In short: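 Cells (CHO, stable ADRB2 overexpression) incubated 18-20hr at 37C; compounds added from DMSO; agonist mix (1nM isoproterenol, 100uM IBMX, 25uM Ro-20-1724) added; 0.5hr RT; d2-cAMP and anti-cAMP-cryptate added; 1hr RT; 665/615 nm read.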

[17] = molecular target: Beta-2 adrenergic receptor (Homo sapiens) (UniProt P07550); test: Adrenergic beta2 receptor (ADRB2) small molecule agonists, cell-based qHTS assay (AID 1963593);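 note: CHO cells stably overexpressing human ADRB2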
In short: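 CHO cells stably over-expressing ADRB2 were plated overnight at 37C, then dosed with compounds plus a stimulation mix containing 100uM IBMX and 25uM Ro-20-1724 for 0.5hr at room temperature. cAMP was measured by HTRF competition, 1hr.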

[18] = molecular target: D(2) dopamine receptor (Homo sapiens) (UniProt P14416); test: Dopamine D2 receptor (DRD2) small molecule agonists, cell-based qHTS assay (AID 1963594); note: nearly all actives have a fitted effect of over 35% in size
D(2) dopamine receptor (Homo sapiens), sequence (P14416 whole entry, looked up): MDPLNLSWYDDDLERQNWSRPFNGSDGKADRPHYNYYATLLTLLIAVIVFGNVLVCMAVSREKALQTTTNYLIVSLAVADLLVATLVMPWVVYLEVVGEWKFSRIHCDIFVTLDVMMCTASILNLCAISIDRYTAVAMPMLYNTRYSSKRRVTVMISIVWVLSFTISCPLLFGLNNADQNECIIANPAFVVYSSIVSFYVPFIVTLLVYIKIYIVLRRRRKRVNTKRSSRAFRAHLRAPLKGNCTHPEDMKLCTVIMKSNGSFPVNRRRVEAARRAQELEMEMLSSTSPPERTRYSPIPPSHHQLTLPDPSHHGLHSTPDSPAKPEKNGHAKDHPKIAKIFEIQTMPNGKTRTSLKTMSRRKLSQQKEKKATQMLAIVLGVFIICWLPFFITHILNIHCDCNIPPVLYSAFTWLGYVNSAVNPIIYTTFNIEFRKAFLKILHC
In short: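 HEK293 cells stably expressing DRD2 were cultured 24 h at 37 C, then given Ro20-1724 (0.1 mM final) and compounds for 10 min at room temperature. NKH477 (200nM) was then added for 30 min. cAMP was read by HTRF.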

[19] = molecular target: D(2) dopamine receptor (Homo sapiens) (UniProt P14416); test: Dopamine D2 receptor (DRD2) small molecule antagonists, cell-based qHTS assay (AID 1963595; active = well fitted inhibition curve with a large enough effect in the signal ratio in the repeat runs, with a control signal flat; the % refers to the signal ratio)
In short: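 Antagonism was scored as restored cAMP in HEK293-DRD2 cells. These cells were stimulated with 200 nM NKH477 and 12 nM quinpirole for 30 min at room temperature, in the presence of 0.1 mM Ro20-1724.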

[20] = p53 small molecule agonists, cell-based qHTS assay with rat liver microsomes: qHTS cell viability counter screen (AID 1963580); note: nearly all actives have a fitted effect of over 45% in size
In short: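 p53RE-bla HCT-116 cells (4,000/well) rested 5 h at 37 C, then given Tox21 compounds in DMSO with rat liver microsomes (0.5 mg/mL final) plus NADPH (0.5 mg/mL final) for 16 h at 37 C. Viability read by CellTiter-Glo luminescence after 30 min at room temperature.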

Measured: Potency

CCCCCCCCOC(=O)CCCCCCCCC(=O)OCCCCCCCC
not listed: [20]
inactive: all other assays above

CC(=O)N1C[C@H](O)C[C@H]1C(=O)O
not listed: [7] | [15] | [16]
inactive: all other assays above

O=C(O)CCc1ccccc1
not listed: [6]
inactive: all other assays above

CCC/C=C/CO
not listed: [6]
inactive: all other assays above

CCCCCCS
not listed: [6]
inactive: all other assays above

CC(=O)O[C@H](CC(=O)[O-])C[N+](C)(C)C
not listed: [7] | [17]
inactive: all other assays above

COC(=O)N[C@H](C(=O)N[C@@H](Cc1ccccc1)[C@@H](O)CN(Cc1ccc(-c2ccccn2)cc1)NC(=O)[C@@H](NC(=O)OC)C(C)(C)C)C(C)(C)C
not listed: [6]
inactive: all other assays above
